Target: HLA-C*04:01
Experiment: thermal melting temperature (Tm) of peptide-HLA complex; higher = more thermostable pHLA complex
Description: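 Endogenous HLA-C*04:01 ligands were detected in the thermostability assays of both the C1R-A*02:01 and C1R-B*07:02 lines. Lysates were heated 10 min at 37-73 °C and pHLA immunoprecipitated with W6/32. Peptides were quantified by DIA-MS and Tm was taken from a logistic sigmoid fit.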

| Sequence | thermal melting temperature (C1R-A*02:01) [°C] | thermal melting temperature (C1R-B*07:02) [°C] |
| --- | --- | --- |
| FFDEESYSL | 45 | 43.7 |
| SFDVSQKF | 49 | 49.7 |
| ILDPHVVLL | 54.8 | 57.6 |
| MLDPLEVHL | 47.2 | 52.5 |
| IYDKFIAQL | 52.5 | 54.5 |
| HWDPQEVTL | 58.9 | 57.7 |
| KFDDGAVFL | 60.9 | 60.4 |
| IWDVSVNSV | 50.8 | 58.7 |
| NYDEALRLL | 54 | 53 |
| FNDTFVHV | 49.3 | 48.5 |
| QLDPLVVEL | 50 | 46.9 |
| KYDPNVYSI | 50.6 | 55.2 |
| TFDASRTTF | 53.4 | 53.5 |
| RFDSDVGEF | 54.9 | 54.5 |
| AFDVHLNAF | 55.5 | 55.9 |
| VFHVQQTEM | 53.8 | 54.5 |
| FYPPDPAQL | 49.5 | 51.5 |
| YYEEQHPEL | 48.6 | 47 |
| VWDVIGRSL | 53.5 | 51.9 |
| TFDVAPSRL | 52.3 | 52.4 |
| VYDIAAKF | 56.9 | 57.6 |

| Sequence | thermal melting temperature (C1R-A*02:01) [°C] | thermal melting temperature (C1R-B*07:02) [°C] |
| --- | --- | --- |
| LFDKSINEF | 56.3 | 57.2 |
| SFDSTVRL | 52.9 | 54.6 |
| TFDDIVHSF | 54.2 | 55.3 |
| LYDVPANSM | 51.1 | 57.6 |
| NYDFGPIHM | 54.2 | 55.8 |
| AFDEAIAEL | 58.4 | 62.7 |
| LYDPVISKL | 56.9 | 57.3 |
| VYDLLKTNL | 59 | 58.3 |
| KADGVPVYL | 56.5 | 57.1 |
| SYMEVPTYL | 54.8 | 61 |
| AFDLTEQRY | 55.9 | 56.4 |
| FTDEESRVF | 48.1 | 46.7 |
| TFDPVTKVL | 51.4 | 51.5 |
| IWEPLAVKL | 47.3 | 47.2 |
| HFDDFVTNL | 58.7 | 58 |
| IYDSVKVYF | 56.8 | 57 |
| FYDPDVGNF | 50.9 | 51.2 |
| VADPYVVIM | 53.4 | 54.6 |
| AYDDKIYYF | 56.1 | 55.7 |
| SYDHVELTF | 51.3 | 51.9 |
| IFDSKVTEI | 55.4 | 54.8 |

Reference: the supplement of paper PMC7726561
